Assay outcomes as filed in PubChem BioAssay.
Sampled rows, rich in hits. Any-hit rate of the full collection: about 4.1%.
DAX1 inh-1 = inhibits human nuclear receptor DAX1. hit rate 0.99% among 340,000. HEK293 Gal4-DAX1 luciferase reporter, luminescence. P51843. inhibition, % at 6.75 µM;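 active = inhibition above the mean over all tested compounds plus 3 SD, cut at about 4.2% in these data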;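 also: 0% = DAX1-transfected cells with DMSO and 100% = empty-vector control cells with DMSO; inhibition shows as a rise in luminescence from relieved DAX1 repression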
Target sequence (P51843 207-470 limits assumed): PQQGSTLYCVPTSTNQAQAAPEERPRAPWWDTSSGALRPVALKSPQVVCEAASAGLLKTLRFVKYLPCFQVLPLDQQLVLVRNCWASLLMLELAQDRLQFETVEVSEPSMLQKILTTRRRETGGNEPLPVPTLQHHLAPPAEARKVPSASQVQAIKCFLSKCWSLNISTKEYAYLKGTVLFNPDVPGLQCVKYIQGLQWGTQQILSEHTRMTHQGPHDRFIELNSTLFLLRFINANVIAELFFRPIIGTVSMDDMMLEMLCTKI
DAX1 inh-2 = blocks DAX1 repression of SF-1 activated StAR promoter | HEK293T StAR-luciferase reporter, SF-1/DAX-1 repression relief | inhibition, % at 6.8 µM | hit rate 1.1% among 370,000 | AID 652010;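 active = inhibition above the mean over all tested compounds plus 3 SD, cut at about 3.6% in these data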;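 also: 0% = DAX-1 cells with DMSO and 100% = cells lacking DAX-1 with DMSO; higher inhibition means more luminescence from relief of DAX-1 repression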
hgDAF-12 ag = activates the H. glycines DAF-12 receptor ligand-binding domain; HEK293 GAL4-hgDAF12 UAS-luciferase reporter, agonist luminescence; normalized to butyrate control; activation, % at 6.8 µM; hit rate 1.8% among 370,000; AID 687014;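 active = activation above a cutoff set at the mean of all screened compounds plus 3 SD, cut at about 10% in these data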;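 also: 0% = DMSO wells and 100% = sodium butyrate wells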
hcDAF-12 act = activators of H. contortus DAF-12 nuclear receptor; HEK293 hcDAF-12 lit1-tk-luc reporter, luminescence; 0% DMSO, 100% Δ7-dafachronic acid; activation, % at 6.8 µM; hit rate 1.4% among 370,000; AID 652067;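 active = activation above the mean of all tested compounds plus 3 SD, cut at about 5.5% in these data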;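 also: 100% = response to 3 µM Δ7-dafachronic acid high control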
ssDAF12 agonist = activates DAF-12 receptor from parasite S. stercoralis; hit rate 1% among 370,000; activation, % at 6.8 µM; HEK293 ssDAF-12/GRIP1 lit1-tk-luc reporter, luminescence; % of 3 µM dafachronic acid response; AID 652126;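 active = activation above the mean over all tested compounds plus 3 SD, cut at about 0.9% in these data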;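 also: 0% = DMSO-only wells and 100% = 3 µM delta7-dafachronic acid wells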
Numbers without * were called inactive; / = no result given.

SMILES | DAX1 inh-1 | DAX1 inh-2 | hgDAF-12 ag | hcDAF-12 act | ssDAF12 agonist
Oc1ccccc1-c1n[nH]c(=S)n1Cc1ccccc1 | 1.4 | 0.0 | -0.9 | 5.2 | 1.5*
COc1ccc(-c2noc(-c3ccc(Br)o3)n2)cc1 | 1.9 | 1.2 | 8.7 | 0.7 | -0.9
Cc1c(/C=N/NC(=O)c2cccnc2)c2ccccc2n1Cc1ccccc1 | / | -0.5 | -1.5 | -0.7 | -0.8
CC(C)(C)C(=O)NC1CCCCN(Cc2cccc(C(F)(F)F)c2)C1=O (stereo unspecified) | / | -3.2 | -2.8 | -4.3 | -1.9
C#CCNC(=O)C1=C[C@@H](C2CCCCC2)[C@H](CCCO)[C@@H](OCC)O1 | 5.3* | -0.3 | 0.3 | -1.6 | -1.4
C=CCOc1ccc(C(=O)NC2CCCCC2)cc1 | 0.8 | 1.4 | 10.5* | 4.4 | -0.7
COc1ccc(CCNS(=O)(=O)c2c(C)n[nH]c2C)cc1 | / | -0.2 | -1.4 | 3.4 | -0.9
CCCCc1ccc(Nc2ncccc2C#N)cc1 | 0.9 | 0.8 | 7.8 | 5.8* | 0.6
Cc1c(-n2c(O)c(C3=c4ccccc4=NC3=O)sc2=S)c(=O)n(-c2ccccc2)n1C | 1.1 | -0.4 | -1.5 | 5.6* | -1.3
COC(=O)c1ccc2nc(C3CCCCC3)c(Cc3ccc(C)cc3)n2c1 | / | 0.9 | 4.7 | 3.1 | 1.0*
COc1cc2c3c(cccc3c1)C(=O)N(CCN1CCCC1)C2=O | 8.7* | -2.4 | -1.0 | 4.8 | -0.7
CC(=O)c1cccc(NC(=O)/C(=C\c2cccnc2)NC(=O)c2ccc(C)cc2)c1 | 1.4 | -0.4 | 1.2 | 0.3 | -1.2
O=C(Nc1nc2c(F)c(F)c(F)cc2s1)c1ccco1 | 1.4 | 0.4 | 4.7 | 0.6 | -0.7
CCOc1ccccc1C(=O)N1CCC(Oc2cccnc2)CC1 | / | -0.1 | 0.0 | -0.1 | -1.4
COc1ccc(C2=NCCn3nc4cc([N+](=O)[O-])ccc4c32)cc1 | -0.6 | 0.8 | 1.1 | 5.8* | -0.8
CN(C)S(=O)(=O)c1ccc(NC(=O)c2cc3ccccc3o2)cc1 | -0.3 | -0.5 | 3.2 | -0.3 | -1.7
CCCCOCCCNC(=O)C[C@H]1C[C@@]2(C(=O)OC)C(=C[C@H](C(C)C)O[C@@H]2C2CC2)N(Cc2ccc(Cl)cc2Cl)C1=O | / | -1.1 | -2.4 | -2.2 | -0.4
Cc1ccc(C(=O)NCc2ccc3c(c2)OCO3)c(C)c1 | -1.1 | 0.5 | 3.4 | -0.1 | -1.2
CC(C)(C)OC(=O)NCc1ccccc1/C=C/S(=O)(=O)NCc1ccc(F)cc1 | / | -1.3 | -0.8 | -2.0 | -1.9
CC1(C)CC(=O)C2=C(C1)OC(N)=C(C#N)[C@@]21C(=O)N(CC(N)=O)c2ccccc21 | -0.4 | -0.1 | -1.5 | 1.1 | -1.4
CCn1c(CNC(=O)Cc2ccc(OC)cc2)n[nH]c1=S | -0.7 | 4.1* | -0.1 | -1.4 | -1.6
C[C@H]1CN([C@@H](C)CO)C(=O)CCCn2cc(nn2)CO[C@@H]1CN(C)C(=O)NC1CCCCC1 | / | 4.1* | 1.1 | -0.2 | -0.9
CC(=O)Nc1sc(N/N=C\c2ccccc2)nc1-c1cccs1 | 0.7 | 0.5 | 10.0 | 6.2* | 1.7*
CCOc1ccc(C2N(c3cc(Cl)ccc3OC)C(=O)C3CCCN32)cc1OC (stereo unspecified) | 5.4* | 1.0 | 1.0 | -1.7 | -1.5
O=[N+]([O-])c1ccc(OCCCCCN2CCOCC2)cc1 | 5.0* | 0.3 | 6.6 | 3.9 | 0.1
SMILES | DAX1 inh-1 | DAX1 inh-2 | hgDAF-12 ag | hcDAF-12 act | ssDAF12 agonist
CN(CCCOC(=O)c1cccs1)C1CN(Cc2cn(Cc3ccccc3Cl)nn2)S(=O)(=O)C1 (stereo unspecified) | / | -1.2 | 1.1 | -2.4 | -0.8
CC(O)CNc1nc2sc3c(c2c(=O)n1Cc1ccco1)CCCCC3 (stereo unspecified) | 1.0 | -0.4 | 2.2 | 0.8 | -0.4
COCCNC(=O)CSc1nc2ccc(N3CCOCC3)cc2c(=O)n1CCc1ccccc1 | -0.3 | -0.4 | 1.3 | 2.7 | -1.6
COc1ccc(Cc2nc(=S)[nH][nH]2)cc1Br | 4.5* | -0.7 | -2.0 | -2.3 | -1.6
CC(=O)c1cc(-c2cccc(C(C)C)c2)c(=O)n2c1CCC2 | / | -0.1 | -0.1 | -0.5 | -0.3
COC(=O)c1ccc(NC(=O)Nc2ccc3c(c2)nc(C)n3C)cc1 | -0.3 | -1.1 | 2.5 | -3.2 | -1.3
O=C(Nc1ccc2ccccc2c1)c1ccc(Cl)cc1Cl | 0.2 | 2.4 | 10.7* | 5.4 | 0.2
O=C(N/N=C/c1ccccn1)c1ccc(NC(=O)c2ccc(F)cc2)cc1 | -1.9 | -1.0 | -2.0 | 1.0 | -0.9
O=C1C=CC(=O)N1c1ccccc1N1C(=O)C=CC1=O | 4.3* | 4.0* | -1.4 | -1.6 | 0.1
O=C(c1ccccc1)c1ccc(N2CCCC2)cc1 | 0.6 | 1.8 | 11.8* | 2.0 | -0.2
O=C1Nc2ccccc2/C1=N\N=C\c1ccc(O)c(O)c1 | 4.5* | -0.2 | -0.3 | 3.3 | -0.6
O=C(Cn1cc(S(=O)(=O)Cc2ccccc2F)c2ccccc21)N1CCOCC1 | 0.2 | -0.3 | 11.0* | 0.0 | -1.0
Cc1occc1C(=O)N/N=C/c1c[nH]c2ccccc12 | 4.2 | / | / | / | /
O=C(NCC1CCN(C(=O)C(=O)c2cccs2)CC1)c1ccncc1 | / | 0.2 | -0.1 | 0.9 | -1.2
CCOC(=O)[C@@]12CCCC=C1N(CCc1ccc(Cl)cc1)C(=O)[C@H]2CC(=O)NCc1ccc(C)o1 | / | -1.0 | -0.5 | -4.7 | -1.3
COc1ccc(CC(=O)NCC(=O)N/N=C/c2sccc2C)cc1 | -0.5 | -0.1 | 1.1 | 6.4* | -1.3
Cc1cccc2cc3ccccc3nc12 | -0.2 | -0.4 | 2.1 | 0.2 | -1.7
Cc1ccccc1NC(=O)Nc1cc(-c2ccccc2)nn1C | 6.6* | 0.3 | 1.2 | 1.5 | -1.3
O=C(NC1C(=O)NNC1c1ccccc1)c1ccc(F)cc1 (stereo unspecified) | 0.7 | 0.7 | -2.5 | -0.3 | -0.7
O=C(N/N=C/c1ccc([N+](=O)[O-])o1)c1cc2ccccc2o1 | -4.5 | -4.7 | -11.7 | -5.4 | -2.6
O=C(OCc1ccccc1)[C@H](Cc1ccccc1)NC(=O)[C@@H]1CC=C[C@@H]2CCN(C3CCCCC3)C(=O)[C@@H]21 | / | / | 0.4 | 1.6 | -1.0
CCc1ccc(-c2nc(CS(=O)CC(=O)O)c(C)o2)cc1 (stereo unspecified) | -1.6 | 0.6 | 11.6* | 1.9 | -0.3
C/C(Cn1cnc([N+](=O)[O-])n1)=N\NC(=O)c1cccc(F)c1 | 1.8 | -0.3 | 10.8* | 1.9 | 0.8
